Screening data as filed in PubChem BioAssay.
An excerpt weighted towards active compounds, which were near 7.4% of everything screened.
FLuc modulator = counter-screen for miR-21 project: firefly luciferase inhibitors or activators | purified FLuc, Km substrates, luminescence inhibition | AID 588342 | P08659 | actives 6.9% (n = 360,000) | Potency, µM (top dose mostly 57.5 µM), inactives show at the highest dose activity change, negative = inhibition, most hits filed as inhibitors;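 also: plate controls were vehicle for no effect and reference inhibitor for full effect; nearly all actives have a fitted effect of over 55% in size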
Target sequence (P08659 whole entry, looked up): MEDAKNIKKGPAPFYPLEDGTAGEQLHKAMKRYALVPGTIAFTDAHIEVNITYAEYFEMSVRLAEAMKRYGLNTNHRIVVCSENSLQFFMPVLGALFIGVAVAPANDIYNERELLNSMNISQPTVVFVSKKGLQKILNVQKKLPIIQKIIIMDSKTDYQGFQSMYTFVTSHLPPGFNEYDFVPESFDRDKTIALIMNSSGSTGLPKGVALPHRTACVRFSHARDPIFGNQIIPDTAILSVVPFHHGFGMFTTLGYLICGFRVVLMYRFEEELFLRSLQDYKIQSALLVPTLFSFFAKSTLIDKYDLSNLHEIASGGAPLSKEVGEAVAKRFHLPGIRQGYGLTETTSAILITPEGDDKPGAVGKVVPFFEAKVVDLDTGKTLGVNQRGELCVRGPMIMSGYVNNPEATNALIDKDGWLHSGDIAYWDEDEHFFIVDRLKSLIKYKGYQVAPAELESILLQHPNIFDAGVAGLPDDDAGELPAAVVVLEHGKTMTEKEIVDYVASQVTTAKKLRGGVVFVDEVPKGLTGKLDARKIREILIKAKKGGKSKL
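Purified P. pyralis luciferase, 10 nM final, with Km-level 10 uM D-luciferin and 10 uM ATP in 50 mM Tris acetate pH 7.5, 10 mM Mg acetate, 0.01% Tween-20, 0.05% BSA; 6-point qHTS titration about 60 µM downward; luminescence read.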
ELG1 genotoxic = induces genotoxicity in HEK293T cells with luciferase-tagged ELG1 | HEK293T ELG1-luciferase reporter, luminescence, 16 h | Potency, µM (highest dose often 46 µM), for the others: top-dose activity change, positive = activation, actives largely listed as activators | actives 1.3% (n = 330,000); also: % of control where 0% means no effect; nearly all actives have a fitted effect of over 60% in size
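Luminescence read-out: rising ELG1-luciferase signal, reflecting elevated ELG1 protein under genetic stress, flags genotoxic compounds. Cells were treated for 16 hr at 37 °C before ONE-Glo detection.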
SMN2 splice enh = SMN2 splice variant enhancement. HEK293 SMN2-luciferase splicing reporter, luminescence, 30-36 h. Potency, µM (doses to about 46.1 µM), inactives show at the top dose activity change, positive = activation, usual class: activators. actives 2.8% (n = 210,000); also: % of control where 0% means no effect; nearly all actives have a fitted effect of over 55% in size
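HEK293 cells carry an SMN2 […]–luciferase reporter in which exon 7 inclusion puts luciferase in frame. Cells were plated 10-12 h before compound addition, then incubated 30-36 h at 37C. ONE-Glo luminescence was read; sodium butyrate at 4.5 mM final served as control.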
Rab9 prom act = Rab9 promoter activation | Huh7 Rab9 promoter-luciferase reporter, luminescence, 24 h | Potency, µM (series often up to 9.22 µM), for inactives: at the highest dose activation, negative = inhibition, actives largely listed as activators | actives 2.8% (n = 320,000) | AID 485297; also: % of control where 0% means no effect; nearly all actives have a fitted effect of over 60% in size
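Huh7 reporter line, Rab9 promoter upstream of luciferase. Compound exposure 24 h at 37 °C in reduced-serum medium with 10% FBS. Read-out: luminescence.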
NPC1 prom act = activates the NPC1 promoter. Huh7 NPC1 promoter luciferase reporter, 24 h. Potency, µM (series often up to 9.22 µM), without a hit: top-dose activation, actives largely listed as activators. actives 2.4% (n = 320,000). AID 485313; also: % of control where 0% means no effect; nearly all actives have a fitted effect of over 60% in size
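Readout is luciferase luminescence, reflecting NPC1 promoter activation in stably transfected Huh7 cells after 24 h compound exposure at 37 °C in reduced-serum medium with 10% FBS.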
* = called active by the depositor; ? = inconclusive; · = no result shown; [ ] = dose if it differs, or a comment. Calls follow the shape of the dose curve; as a rule, active = well fitted curve in the direction sought with a large enough effect; inconclusive = small, poorly fitted or top-dose-only effect, or another doubt; inactive = no such curve, though single readings can be large; an effect the other way counts as inactive or inconclusive. Potency is read from the fitted curve at half-maximal effect.

SMILES | FLuc modulator | ELG1 genotoxic | SMN2 splice enh | Rab9 prom act | NPC1 prom act
Cc1cc(C(=O)N=Nc2c(O)n(C)c3ccccc23)c(C)o1 | 2.7µM* | 7.3µM* | 7.1µM* | 3.5µM* | 2.5µM*
COC(=O)C(O)(c1ccc(NC(=O)c2cccs2)cc1)C(F)(F)F (stereo not given) | 15µM* | 17% | · | ? | 26%
CCOc1ccccc1Oc1coc2cc(OC(=O)c3ccco3)ccc2c1=O | 15µM* | 7% | ? | -5% | 0%
N/C(=N\N=C/c1ccc(-c2ccc(O)c(C(=O)O)c2)o1)N[N+](=O)[O-] | 27µM* | 1% | 1% | 6% | -4%
COc1ccccc1OCCCn1cc(C(=O)c2ccco2)c2ccccc21 | 17µM* | -18% | -52% | 29% | ?
CCN(CC)C(=O)c1ccc(NC(=O)c2ccc(N3CCCC3=O)cc2)cc1 | ? | 1% | · | -7% | -1%
O=C(Nc1ccc(F)cc1)Oc1ccc[nH]c1=O | 19µM* | 12% | · | 8% | 17%
Cn1c(NN=O)nc2ccccc21 | 24µM* | ? | · | -44% | -13%
O=C(CSc1nnc(NC(=O)c2ccccc2F)s1)NCc1ccc(F)cc1 | 12µM* | ? | · | ? | ?
N[C@@H](CP(=O)(O)O)C(=O)O | · | · | -20%[9.22 µM] | · | ·
N#Cc1c(/N=C/c2ccc(O)cc2O)sc2c1C1CCN2CC1 | 6µM* | 8% | -14%[1.84 µM] | 4% | -4%
O=C(CSc1nnc(NC(=O)c2ccccc2[N+](=O)[O-])s1)NCc1ccco1 | 13µM* | 13% | · | 19% | 2%
CCOc1ccc(-c2cc(C)[n+](CCN3CCOCC3)c(-c3ccc(OCC)cc3)c2)cc1 | -1% | -13% | · | -4% | -3%
COc1ccc2nc(NC3=NCCN3)sc2c1 | 5.4µM* | 18µM* | 10µM* | 2.5µM* | 2.8µM*
O=c1c2ccccc2nc(-c2ccccc2)n1-c1ccccc1 | 7% | -8% | · | -1% | -3%
Cc1oc(-c2ccc(Cl)cc2)nc1CN1CCC(C(=O)NCCCN2CCN(c3cccc(Cl)c3)CC2)CC1 | ? | · | -19% | · | ·
COc1ccc(OCCOc2cccc(C=C3C(=O)NC(=O)NC3=O)c2)cc1 | 8.5µM* | 1% | · | 0.11µM* | 0.32µM*
CC1=C2C(=O)[C@@H]3[C@@H](CC=C4C[C@@H](O)CC[C@@]43C)[C@H]2CC[C@@]12O[C@H]1C[C@H](C)CN[C@H]1[C@@H]2C | · | · | 4%[9.22 µM] | · | ·
O=C(Oc1ccccc1)c1cc2ccccc2o1 | 9.5µM* | 1% | 1% | 0% | 0%
NNc1nncn1N | · | · | -14%[9.22 µM] | · | ·
CN(C)CCCc1cccnc1 | · | · | -6%[9.22 µM] | · | ·
Cc1cc(C=C2C(=O)N(C)C(=S)N(C)C2=O)c(C)n1C1CCCCC1 | 3.4µM* | -2% | -20% | 3% | -6%
ClC1=C(Cl)C2(Cl)C3C(Cl)C(Cl)CC3C1(Cl)C2(Cl)Cl (stereo not given) | · | · | -11% | · | ·
O=C(O)[C@@H](O)[C@@H](O)C1[O][Sb][O][C@@H]1CO (stereo not given in full) | · | · | -10%[9.22 µM] | · | ·
CCC(C)C(=O)OC1C(O)C2C(CN3CC(C)CCC3[C@]2(C)O)C2C[C@]34O[C@@]5(O)C(OC(=O)C(C)(O)CC)CCC3(C)C5C(OC(C)=O)C(OC(C)=O)C4[C@@]21O (stereo not given in full) | · | · | -1% | · | ·
SMILES | FLuc modulator | ELG1 genotoxic | SMN2 splice enh | Rab9 prom act | NPC1 prom act
O=c1oc2ccccc2n1CCCOc1ccccc1 | 19µM* | 18µM* | 11µM* | ? | 29%
Nc1ccccc1O.O.O=C(O)[C@H]1[O][Sb][O][C@H]1C(=O)O | · | · | -26%[9.22 µM] | · | ·
CCCOC(=O)c1ccc(OC(=O)c2ccco2)cc1 | ? | 2% | 4% | -1% | 0%
COc1ccc(C(=O)CCNc2ccc(F)cc2)cc1 | ? | ? | · | 2.8µM* | ?
CN(C)C(=O)Oc1ccc(Cl)c2ccccc12 | 8%[2.3 µM] | 2% | 9% | ? | 4.5µM*
O=C1NC(=O)N(c2ccc(Br)cc2)C(=O)/C1=C/c1ccsc1 | ? | 0% | · | 0% | -8%
COc1cc2c(cc1O)C(CCc1ccc(Cl)cc1)N(C)CC2 (stereo not given) | · | · | -16% | · | ·
